# Test results reported in publication PMC7862700, “An all-to-all approach to the identification of sequence-specific readers for epigenetic DNA modifications on cytosine”.
# How the values were obtained:
# Assay in all cases: DAPPL (digital affinity profiling via proximity ligation, sequencing); 10 mM Tris-HCl pH 7.5, 50 mM NaCl, 1 mM DTT, 4% glycerol, room temperature, 30 min; GST-TFs on glutathione beads, 16-mer random dsDNA library, 0.1% formaldehyde crosslink after washing; high values mean tight binding
# Details in all cases: protein: recombinant; tags: N-terminal GST; dsDNA, one strand shown
# ETV2 = target: T1, ETV2 (Homo sapiens, UniProt O00321 1-342)
# T1 sequence: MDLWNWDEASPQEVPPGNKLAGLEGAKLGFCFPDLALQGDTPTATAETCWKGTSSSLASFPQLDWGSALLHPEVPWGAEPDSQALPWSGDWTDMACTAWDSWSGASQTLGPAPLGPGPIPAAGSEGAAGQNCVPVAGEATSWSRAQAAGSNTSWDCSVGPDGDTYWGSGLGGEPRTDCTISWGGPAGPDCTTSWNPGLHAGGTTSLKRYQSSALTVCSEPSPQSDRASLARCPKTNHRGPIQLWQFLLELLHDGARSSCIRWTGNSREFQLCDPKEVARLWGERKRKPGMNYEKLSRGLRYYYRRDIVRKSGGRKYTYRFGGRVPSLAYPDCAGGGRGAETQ
# Method in brief: (§1)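 Human transcription factors fused to GST were expressed in yeast, captured on glutathione beads, given DNA barcodes and pooled with a GST-only negative control. Pools were incubated with 200 nmole of a 16-mer random double-stranded DNA library in Tris/NaCl/DTT/glycerol buffer at room temperature for 30 min. They were then washed, crosslinked with 0.1% formaldehyde, proximity-ligated (BsaI/T4 ligase, 1 h, 37 °C), PCR-amplified and sequenced on an Illumina NextSeq500. Binding signal is each 6-mer's read frequency for a factor divided by its frequency for the GST control.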
# ELF3 = target: T2, ELF3 (Homo sapiens, UniProt P78545 1-371)
# T2 sequence: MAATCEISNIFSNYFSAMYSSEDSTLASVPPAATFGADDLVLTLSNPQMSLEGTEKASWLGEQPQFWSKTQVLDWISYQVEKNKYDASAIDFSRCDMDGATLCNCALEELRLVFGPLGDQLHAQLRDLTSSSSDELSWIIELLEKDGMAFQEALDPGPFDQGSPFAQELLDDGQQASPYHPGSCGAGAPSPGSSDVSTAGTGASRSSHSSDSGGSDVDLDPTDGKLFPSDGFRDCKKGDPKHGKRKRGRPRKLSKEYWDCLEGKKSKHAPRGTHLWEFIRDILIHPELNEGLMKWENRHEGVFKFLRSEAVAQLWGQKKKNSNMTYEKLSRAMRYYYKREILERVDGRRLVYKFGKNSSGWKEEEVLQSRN
# Method in brief: as §1
# SPI1 = SPI1 (Homo sapiens, UniProt P17947 1-270)
# Method in brief: as §1
# SPIB = SPIB (Homo sapiens, UniProt Q01892 1-262)
# Method in brief: as §1
# ELK3 = target: T3, ELK3 (Homo sapiens, UniProt P41970 1-407)
# T3 sequence: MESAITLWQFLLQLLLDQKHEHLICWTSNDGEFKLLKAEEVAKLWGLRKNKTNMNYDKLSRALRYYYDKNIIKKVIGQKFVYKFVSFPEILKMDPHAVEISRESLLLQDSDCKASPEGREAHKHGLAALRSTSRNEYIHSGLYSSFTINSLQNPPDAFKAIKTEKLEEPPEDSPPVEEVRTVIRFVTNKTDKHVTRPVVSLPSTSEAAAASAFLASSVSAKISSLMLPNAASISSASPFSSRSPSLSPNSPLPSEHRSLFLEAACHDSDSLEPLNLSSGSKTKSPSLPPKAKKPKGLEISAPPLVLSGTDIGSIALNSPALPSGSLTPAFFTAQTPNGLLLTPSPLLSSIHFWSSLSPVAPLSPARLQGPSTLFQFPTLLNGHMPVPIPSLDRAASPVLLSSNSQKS
# Method in brief: as §1
# CRX = CRX (Homo sapiens, UniProt O43186 1-299)
# Method in brief: as §1
# ETV1 = ETV1 (Homo sapiens, UniProt P50549 1-477)
# Method in brief: as §1
# ERF = target: T4, ERF (Homo sapiens, UniProt P50548 1-548)
# T4 sequence: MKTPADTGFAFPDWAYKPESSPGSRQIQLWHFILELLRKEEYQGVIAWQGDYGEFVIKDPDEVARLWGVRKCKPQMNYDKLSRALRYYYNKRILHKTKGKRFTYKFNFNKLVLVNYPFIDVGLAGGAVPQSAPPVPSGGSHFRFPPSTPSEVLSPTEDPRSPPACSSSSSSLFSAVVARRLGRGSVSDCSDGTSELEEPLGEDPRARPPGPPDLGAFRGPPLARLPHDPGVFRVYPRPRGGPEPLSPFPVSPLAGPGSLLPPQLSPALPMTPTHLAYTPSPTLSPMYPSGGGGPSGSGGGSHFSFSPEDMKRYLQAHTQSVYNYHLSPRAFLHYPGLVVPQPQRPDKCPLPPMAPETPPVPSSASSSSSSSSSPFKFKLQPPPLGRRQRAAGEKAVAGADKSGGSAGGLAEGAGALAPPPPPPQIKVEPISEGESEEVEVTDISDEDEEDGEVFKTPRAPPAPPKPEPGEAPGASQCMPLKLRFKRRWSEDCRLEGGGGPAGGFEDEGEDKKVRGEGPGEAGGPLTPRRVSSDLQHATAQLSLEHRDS
# Method in brief: as §1
# ETV3L = target: T5, ETV3L (Homo sapiens, UniProt Q6ZN32 1-361)
# T5 sequence: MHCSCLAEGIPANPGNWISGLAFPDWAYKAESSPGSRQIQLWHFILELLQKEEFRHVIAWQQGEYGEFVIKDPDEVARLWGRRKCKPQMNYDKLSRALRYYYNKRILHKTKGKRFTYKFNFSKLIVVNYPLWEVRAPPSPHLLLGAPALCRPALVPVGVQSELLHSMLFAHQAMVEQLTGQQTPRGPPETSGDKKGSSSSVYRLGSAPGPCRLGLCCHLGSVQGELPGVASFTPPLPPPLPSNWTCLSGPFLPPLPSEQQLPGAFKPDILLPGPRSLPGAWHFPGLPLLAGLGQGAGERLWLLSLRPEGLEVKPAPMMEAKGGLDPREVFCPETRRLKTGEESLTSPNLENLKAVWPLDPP
# Method in brief: as §1
# ETV7 = target: T6, ETV7 (Homo sapiens, UniProt Q9Y603 1-341)
# T6 sequence: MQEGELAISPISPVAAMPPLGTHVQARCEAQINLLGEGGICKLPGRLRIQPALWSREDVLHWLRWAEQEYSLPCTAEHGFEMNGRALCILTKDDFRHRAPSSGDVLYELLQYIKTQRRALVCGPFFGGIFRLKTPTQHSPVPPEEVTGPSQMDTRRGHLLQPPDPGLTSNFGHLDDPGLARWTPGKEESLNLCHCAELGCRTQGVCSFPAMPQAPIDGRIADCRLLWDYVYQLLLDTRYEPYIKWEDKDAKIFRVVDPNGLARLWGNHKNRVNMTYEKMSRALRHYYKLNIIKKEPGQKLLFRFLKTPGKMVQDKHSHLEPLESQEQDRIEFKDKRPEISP
# Method in brief: as §1
# ETV6 = ETV6 (Homo sapiens, UniProt P41212 1-452)
# Method in brief: as §1
# ERG = target: T7, ERG (Homo sapiens, UniProt P11308 1-479)
# T7 sequence: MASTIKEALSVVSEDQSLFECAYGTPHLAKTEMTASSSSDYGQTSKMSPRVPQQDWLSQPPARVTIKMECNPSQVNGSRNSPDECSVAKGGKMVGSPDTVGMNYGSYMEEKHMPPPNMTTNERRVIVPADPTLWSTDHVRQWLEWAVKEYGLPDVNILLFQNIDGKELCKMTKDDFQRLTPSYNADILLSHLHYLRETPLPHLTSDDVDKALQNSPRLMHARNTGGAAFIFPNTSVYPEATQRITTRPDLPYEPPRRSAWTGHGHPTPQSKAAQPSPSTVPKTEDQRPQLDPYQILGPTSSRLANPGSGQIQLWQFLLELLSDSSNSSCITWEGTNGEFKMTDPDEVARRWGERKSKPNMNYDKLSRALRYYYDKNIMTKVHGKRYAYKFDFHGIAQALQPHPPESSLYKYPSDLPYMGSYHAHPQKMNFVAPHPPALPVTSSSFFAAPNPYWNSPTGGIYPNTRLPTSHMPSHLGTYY
# Method in brief: as §1
# ETS2 = target: T8, ETS2 (Homo sapiens, UniProt P15036 1-469)
# T8 sequence: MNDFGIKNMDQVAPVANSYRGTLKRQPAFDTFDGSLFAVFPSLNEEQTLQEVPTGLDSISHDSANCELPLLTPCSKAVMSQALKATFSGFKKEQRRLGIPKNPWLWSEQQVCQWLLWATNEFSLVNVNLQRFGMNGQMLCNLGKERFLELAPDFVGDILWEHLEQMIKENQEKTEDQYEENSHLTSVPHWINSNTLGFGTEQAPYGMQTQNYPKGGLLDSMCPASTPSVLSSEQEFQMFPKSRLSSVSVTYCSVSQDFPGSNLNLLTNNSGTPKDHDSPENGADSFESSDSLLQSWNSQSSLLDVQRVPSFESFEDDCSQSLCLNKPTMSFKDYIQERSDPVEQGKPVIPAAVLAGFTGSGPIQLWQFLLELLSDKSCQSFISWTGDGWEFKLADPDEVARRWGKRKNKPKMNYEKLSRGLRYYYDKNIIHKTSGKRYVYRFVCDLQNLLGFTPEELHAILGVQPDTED
# Method in brief: as §1
# FEV = target: T9, FEV (Homo sapiens, UniProt Q99581 1-238)
# T9 sequence: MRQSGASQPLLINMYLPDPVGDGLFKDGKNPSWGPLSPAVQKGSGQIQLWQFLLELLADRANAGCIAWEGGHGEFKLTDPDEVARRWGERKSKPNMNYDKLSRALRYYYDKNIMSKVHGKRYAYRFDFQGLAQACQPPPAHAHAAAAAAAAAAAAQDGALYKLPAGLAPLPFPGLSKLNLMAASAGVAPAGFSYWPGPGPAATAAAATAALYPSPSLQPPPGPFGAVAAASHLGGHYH
# Method in brief: as §1
# ELF1 = ELF1 (Homo sapiens, UniProt P32519 1-619)
# Method in brief: as §1
# SPDEF = target: T10, SPDEF (Homo sapiens, UniProt O95238 1-335)
# T10 sequence: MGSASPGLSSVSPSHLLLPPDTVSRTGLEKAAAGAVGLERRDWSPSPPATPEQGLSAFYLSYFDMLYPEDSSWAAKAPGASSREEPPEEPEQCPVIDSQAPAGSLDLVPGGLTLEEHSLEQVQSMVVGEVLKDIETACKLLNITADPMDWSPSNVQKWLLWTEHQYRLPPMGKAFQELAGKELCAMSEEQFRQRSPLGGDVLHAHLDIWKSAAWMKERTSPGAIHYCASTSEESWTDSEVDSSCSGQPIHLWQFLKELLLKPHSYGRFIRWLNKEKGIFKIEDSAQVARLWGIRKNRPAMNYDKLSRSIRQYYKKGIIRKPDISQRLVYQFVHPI
# Method in brief: as §1
# ELF5 = target: T11, ELF5 (Homo sapiens, UniProt Q9UKW6-2 1-255)
# T11 sequence: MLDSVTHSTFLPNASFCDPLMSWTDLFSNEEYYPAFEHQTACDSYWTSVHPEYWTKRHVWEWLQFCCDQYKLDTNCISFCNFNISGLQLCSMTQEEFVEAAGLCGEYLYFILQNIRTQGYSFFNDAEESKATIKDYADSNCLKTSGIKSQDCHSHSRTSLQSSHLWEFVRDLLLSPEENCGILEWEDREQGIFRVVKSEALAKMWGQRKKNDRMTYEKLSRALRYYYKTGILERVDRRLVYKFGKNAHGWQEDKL
# Method in brief: as §1
# ETV6, sequence (P41212 whole entry): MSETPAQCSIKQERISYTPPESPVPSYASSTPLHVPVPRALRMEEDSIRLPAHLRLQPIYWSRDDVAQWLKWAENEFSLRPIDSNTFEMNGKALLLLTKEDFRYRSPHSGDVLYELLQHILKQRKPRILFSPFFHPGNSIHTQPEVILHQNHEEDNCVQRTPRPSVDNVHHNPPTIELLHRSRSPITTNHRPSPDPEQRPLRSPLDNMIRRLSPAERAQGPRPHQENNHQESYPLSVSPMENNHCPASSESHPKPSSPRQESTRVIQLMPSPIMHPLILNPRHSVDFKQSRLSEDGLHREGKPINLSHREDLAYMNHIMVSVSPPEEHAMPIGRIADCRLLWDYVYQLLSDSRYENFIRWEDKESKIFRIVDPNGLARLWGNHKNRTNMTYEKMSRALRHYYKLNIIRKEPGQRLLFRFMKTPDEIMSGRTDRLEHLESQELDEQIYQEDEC
# SPIB, sequence (Q01892 whole entry): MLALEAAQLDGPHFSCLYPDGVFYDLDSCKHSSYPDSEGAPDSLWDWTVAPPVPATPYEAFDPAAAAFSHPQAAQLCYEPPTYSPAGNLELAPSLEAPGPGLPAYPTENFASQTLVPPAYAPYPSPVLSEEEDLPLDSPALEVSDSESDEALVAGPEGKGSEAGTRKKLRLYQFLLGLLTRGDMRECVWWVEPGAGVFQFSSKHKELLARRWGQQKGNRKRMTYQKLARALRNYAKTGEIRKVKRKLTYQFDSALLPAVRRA
# ETV1, sequence (P50549 whole entry): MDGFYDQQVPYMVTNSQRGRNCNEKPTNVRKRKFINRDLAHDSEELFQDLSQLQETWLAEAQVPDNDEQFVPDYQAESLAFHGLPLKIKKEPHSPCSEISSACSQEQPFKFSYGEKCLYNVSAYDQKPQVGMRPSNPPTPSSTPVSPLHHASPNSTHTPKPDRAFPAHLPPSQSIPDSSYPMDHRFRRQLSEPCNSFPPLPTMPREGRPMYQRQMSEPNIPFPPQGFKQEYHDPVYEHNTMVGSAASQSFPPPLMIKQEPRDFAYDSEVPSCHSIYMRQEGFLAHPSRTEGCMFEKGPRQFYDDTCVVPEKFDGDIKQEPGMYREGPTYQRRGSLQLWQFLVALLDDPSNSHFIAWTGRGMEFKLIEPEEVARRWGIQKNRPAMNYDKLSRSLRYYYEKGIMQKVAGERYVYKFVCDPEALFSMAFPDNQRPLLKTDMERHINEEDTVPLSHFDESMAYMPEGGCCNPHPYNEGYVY
# CRX, sequence (O43186 whole entry): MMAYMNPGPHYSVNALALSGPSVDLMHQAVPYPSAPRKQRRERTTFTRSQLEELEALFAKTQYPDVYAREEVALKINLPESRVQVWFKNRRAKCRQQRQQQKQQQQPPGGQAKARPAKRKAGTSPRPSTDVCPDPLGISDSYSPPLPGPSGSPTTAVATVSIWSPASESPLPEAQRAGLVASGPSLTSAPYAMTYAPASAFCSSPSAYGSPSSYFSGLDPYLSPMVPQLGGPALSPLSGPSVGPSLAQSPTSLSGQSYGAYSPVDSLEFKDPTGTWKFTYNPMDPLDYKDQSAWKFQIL
# ELF1, sequence (P32519 whole entry): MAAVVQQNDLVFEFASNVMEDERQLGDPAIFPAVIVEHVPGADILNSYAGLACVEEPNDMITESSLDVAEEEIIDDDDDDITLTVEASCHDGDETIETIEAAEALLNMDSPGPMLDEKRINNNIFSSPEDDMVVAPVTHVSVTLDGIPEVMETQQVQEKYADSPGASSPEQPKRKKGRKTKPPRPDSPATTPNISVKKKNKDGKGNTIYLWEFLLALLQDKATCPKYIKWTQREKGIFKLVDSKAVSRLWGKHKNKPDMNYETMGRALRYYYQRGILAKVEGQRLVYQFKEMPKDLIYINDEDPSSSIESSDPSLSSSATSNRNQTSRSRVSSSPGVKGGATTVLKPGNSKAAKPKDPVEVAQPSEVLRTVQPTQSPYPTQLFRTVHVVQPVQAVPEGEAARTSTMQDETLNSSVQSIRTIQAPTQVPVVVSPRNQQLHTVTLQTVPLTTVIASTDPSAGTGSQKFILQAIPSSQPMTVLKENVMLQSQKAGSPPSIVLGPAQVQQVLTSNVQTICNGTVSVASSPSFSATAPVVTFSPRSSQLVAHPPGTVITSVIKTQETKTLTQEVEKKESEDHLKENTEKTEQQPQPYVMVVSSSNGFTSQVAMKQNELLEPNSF
sequence,measurement,setting,value
GGCATA,binding signal,ETV2,"1.05 fold enrichment (6-mer frequency, TF over GST control)"
GACCCC,binding signal,ELF3,"1.04 fold enrichment (6-mer frequency, TF over GST control)"
TAGTCA,binding signal,ELF3,"1.07 fold enrichment (6-mer frequency, TF over GST control)"
GACCGA,binding signal,ETV2,"1.04 fold enrichment (6-mer frequency, TF over GST control)"
TCGTCG,binding signal,ETV2,"1.05 fold enrichment (6-mer frequency, TF over GST control)"
AGTTTA,binding signal,SPI1,"1.01 fold enrichment (6-mer frequency, TF over GST control)"
same,binding signal,SPIB,"1.04 fold enrichment (6-mer frequency, TF over GST control)"
same,binding signal,ELK3,"1.03 fold enrichment (6-mer frequency, TF over GST control)"
same,binding signal,ELF3,"1.11 fold enrichment (6-mer frequency, TF over GST control)"
same,binding signal,CRX,"1.08 fold enrichment (6-mer frequency, TF over GST control)"
same,binding signal,ETV1,"1.04 fold enrichment (6-mer frequency, TF over GST control)"
same,binding signal,ERF,"1.01 fold enrichment (6-mer frequency, TF over GST control)"
same,binding signal,ETV3L,"1.09 fold enrichment (6-mer frequency, TF over GST control)"
same,binding signal,ETV7,"1.02 fold enrichment (6-mer frequency, TF over GST control)"
same,binding signal,ETV6,"1.12 fold enrichment (6-mer frequency, TF over GST control)"
GGATGA,binding signal,ERG,"1.01 fold enrichment (6-mer frequency, TF over GST control)"
same,binding signal,SPIB,"1.06 fold enrichment (6-mer frequency, TF over GST control)"
same,binding signal,ETV1,"1.05 fold enrichment (6-mer frequency, TF over GST control)"
same,binding signal,ETS2,"1.1 fold enrichment (6-mer frequency, TF over GST control)"
AGGATA,binding signal,ERG,"1.06 fold enrichment (6-mer frequency, TF over GST control)"
same,binding signal,FEV,"1.01 fold enrichment (6-mer frequency, TF over GST control)"
TGTCGC,binding signal,ELF1,"1.04 fold enrichment (6-mer frequency, TF over GST control)"
same,binding signal,FEV,"1.02 fold enrichment (6-mer frequency, TF over GST control)"
same,binding signal,ETV6,"1.01 fold enrichment (6-mer frequency, TF over GST control)"
CCAAAG,binding signal,SPIB,"1.01 fold enrichment (6-mer frequency, TF over GST control)"
TGACAG,binding signal,ETV3L,"1 fold enrichment (6-mer frequency, TF over GST control)"
CGCGGA,binding signal,ETS2,"1 fold enrichment (6-mer frequency, TF over GST control)"
AGTACG,binding signal,ETV6,"1.03 fold enrichment (6-mer frequency, TF over GST control)"
GGGTCT,binding signal,SPDEF,"1.01 fold enrichment (6-mer frequency, TF over GST control)"
GACGAA,binding signal,ERF,"1.01 fold enrichment (6-mer frequency, TF over GST control)"
CCGGGC,binding signal,SPDEF,"1.05 fold enrichment (6-mer frequency, TF over GST control)"
GTCTGT,binding signal,ETV1,"1.01 fold enrichment (6-mer frequency, TF over GST control)"
CGGTAC,binding signal,SPIB,"1.06 fold enrichment (6-mer frequency, TF over GST control)"
same,binding signal,FEV,"1.05 fold enrichment (6-mer frequency, TF over GST control)"
same,binding signal,ETV1,"1.01 fold enrichment (6-mer frequency, TF over GST control)"
same,binding signal,SPDEF,"1.07 fold enrichment (6-mer frequency, TF over GST control)"
same,binding signal,ELF5,"1.02 fold enrichment (6-mer frequency, TF over GST control)"
TGGGCC,binding signal,ERF,"1.03 fold enrichment (6-mer frequency, TF over GST control)"
